Records with an inconclusive call do not appear. Entries that show only a call come without a potency. A structure can be active in one record and inactive in another. Active and inactive are the calls of the source. Calls follow the shape of the dose curve; as a rule, active = well fitted inhibition curve with a large enough effect; inconclusive = small, poorly fitted or top-dose-only effect; inactive = no such curve, though single readings can be large or run the other way.
Each molecule was assayed against M-phase phosphoprotein 8 (Homo sapiens) (UniProt Q99549) (assay: qHTS Validation Assay for Inhibitors for MPP8 Chromodomain Interactions with Methylated Histone Tails (AID 488949; also: nearly all actives have a fitted effect of over 55% in size; as to activity change, negative = inhibition: top concentration of the series differs between compounds)). Conditions: AlphaScreen MPP8 binding to H3K9me3 peptide; series mostly up to 57.1 µM; activity change, negative = inhibition: at the top concentration.
Sequence of M-phase phosphoprotein 8 (Homo sapiens) (Q99549 whole entry, looked up): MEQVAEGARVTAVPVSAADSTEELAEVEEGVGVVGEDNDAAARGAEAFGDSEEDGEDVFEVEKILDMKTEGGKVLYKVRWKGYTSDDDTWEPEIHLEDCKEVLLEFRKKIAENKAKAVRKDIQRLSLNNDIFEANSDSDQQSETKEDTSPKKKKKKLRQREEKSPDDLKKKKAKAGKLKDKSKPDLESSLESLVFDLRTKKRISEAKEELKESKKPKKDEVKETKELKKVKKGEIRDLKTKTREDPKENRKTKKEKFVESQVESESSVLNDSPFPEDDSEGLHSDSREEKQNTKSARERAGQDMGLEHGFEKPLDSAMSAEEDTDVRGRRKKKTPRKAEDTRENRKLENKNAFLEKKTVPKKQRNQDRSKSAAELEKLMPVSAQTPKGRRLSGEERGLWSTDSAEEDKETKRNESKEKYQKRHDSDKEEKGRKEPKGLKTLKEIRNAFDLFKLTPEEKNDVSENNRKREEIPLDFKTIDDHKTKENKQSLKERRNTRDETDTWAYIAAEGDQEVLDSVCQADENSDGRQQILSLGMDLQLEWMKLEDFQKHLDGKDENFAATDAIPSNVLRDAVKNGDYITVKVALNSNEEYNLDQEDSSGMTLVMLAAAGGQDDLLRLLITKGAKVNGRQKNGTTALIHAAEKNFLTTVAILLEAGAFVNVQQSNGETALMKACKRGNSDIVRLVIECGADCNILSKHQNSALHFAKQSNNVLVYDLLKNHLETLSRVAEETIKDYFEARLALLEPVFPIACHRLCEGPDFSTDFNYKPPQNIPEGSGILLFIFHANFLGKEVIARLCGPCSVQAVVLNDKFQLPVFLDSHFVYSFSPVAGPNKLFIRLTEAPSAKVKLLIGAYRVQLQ
From the text: As our understanding of epigenetics expands, it is becoming clear that players in this field are potential targets for drug development. This area of epigenetic therapy has established applications for the treatment of cancer and neurological diseases. We have been involved in this field for a number of years and have performed high-throughput screens to identify the first small molecule inhibitors of protein methyltransferases. These methyltransferases target multiple substrates, and thus regulate many arms of an epigenetic pathway. The methylation of different substrates often generates docking sites for effector proteins that harbor binding domains (chromo, tudor, PHD, MBT and ANK repeats). It has been proposed that the binding sites generated for different proteins by these post-translational modifcations mediate downstream effects on chromatin. Consistent with this theory, di- and tri-methylation of histone H3K9 facilitates the binding of heterochromatin protein HP1. The HP1 protein harbors a chromodomain that is responsible for the methyl-dependent interaction between HP1 and lysine 9 of histone H3. HP1 was first described in flies as a heterochromatin associated protein that can regulate gene silencing. It harbors a chromodomain that binds H3K9me3. In addition, it harbors a chromoshadow domain that interacts with a large number of proteins that are involved in heterochromatin formation and gene repression. There are three highly related HP1 isoforms. All three variants are associated with pericentric heterochromatin and it is not clear whether they have specific or redundant functions. MPP8 is also involved in the repression of gene in euchromatic regions (unpublished data) and like HP1 its chromodomain binds H3K9me3. MPP8 harbors an ankyrin repeat region that is likely involved in binding and recruiting interacting proteins with transcriptional repressive function, much like the chromoshadow domain of HP1 does. We hypothesize that by inhibiting specific protein-protein interactions we will be able to develop compounds that block a single arm of an epigenetic pathway. The specificity attained by blocking a single protein-protein interaction will be far greater than that attained by blocking the enzyme that regulates one of many interactions. Low-affinity protein-protein interactions (Kd in the single- to double-digit micromolar range) such as those discussed here have been very difficult to assay by traditional techniques such as fluorescence polarization or fluorescence resonance energy transfer. We have developed a sensitive chemiluminescence-based assay (Quinn, et al. 2009), which serves as the starting point for this project. The following is a validation assay to identify lead compounds that can block methyl-dependent protein-protein interactions (specifically MPP8), which can be used as probes to analyze these methyl-driven interactions and perhaps even developed into targeted epigenetic therapies. Assay Provider: Mark T. Bedford, MD Anderson Screening Center PI: Austin, C.P. Screening Center: NIH Chemical Genomics Center [NCGC]
To each well, 2 uL of MPP8 protein (final 50 nM) and 1 uL biotinylated histone peptide trimethylated at Lys9 [b-H3(1-18)K9me3] (final 50 nM) was added in 1x PBS buffer, pH 7.4, containing 0.01% Tween-20 using a nanoliter dispenser. Formation of a protein-peptide complex proceeded at room temperature for 30 min. A Kalypsys pin-tool was employed to transfer 23 nL of library compound solution in DMSO to each well. Aurintricarboxylic acid (ATA) was used as an intraplate control with a 12-point titration in duplicate. Following a 30 min incubation of the protein-peptide complex with compounds at room temperature, a mixture of 40 ug/mL each streptavidin-coated donor and nickel chelate acceptor AlphaScreen beads (final 10 ug/mL) was added in a 1 uL dispense for a final volume of 4 uL. Plates were incubated protected from the light for 30 min at room temperature. […]
Potency is read from the fitted curve at half-maximal effect.

Row | Compound | Potency | activity change, negative = inhibition
1 | C[N+]1(C)C2CCC1CC(OC(=O)C(CO)c1ccccc1)C2 (stereo not given) | inactive | –
2 | c1ccc(C2(c3ccccc3)CC2C2=NCCN2)cc1 (stereo not given) | – | -1.17% (inactive)
3 | O=C1CCCN1CC#CCN1CCCC1 | inactive | –
4 | CC(C)Oc1cccnc1N(C)C1CCN(Cc2ccccc2)CC1 | inactive | –
5 | CN[C@@H]1C[C@@H](c2ccc(Cl)c(Cl)c2)c2ccccc21 | inactive | –
6 | CC(=O)[C@H]1CCC2C3CC[C@H]4C[C@H](O)CC[C@]4(C)C3CC[C@@]21C (stereo not given in full) | inactive | –
7 | CC[C@@]1(O)C(=O)OCc2c1cc1n(c2=O)Cc2cc3ccccc3nc2-1 | – | -3.74% (inactive)
8 | CCCN(CCC)C1CCc2ccc(O)cc2C1 (stereo not given) | inactive | –
9 | CS(=N)(=O)CC[C@H](N)C(=O)O (stereo not given in full) | inactive | –
10 | O=C(O)CC[N+](=O)[O-] | inactive | –
11 | CC(Cc1ccc(O)cc1)NCC(O)c1cc(O)cc(O)c1 (stereo not given) | inactive | –
12 | Clc1cnc(Oc2ccc(Oc3ncc(Cl)cc3Cl)cc2)c(Cl)c1 | inactive | –
13 | CNCCc1ccc(O)c(O)c1 | – | -2.9% [at 114 µM] (inactive)
14 | CCCN(CCC)[C@@H]1CCc2ccc(O)cc2C1 | inactive | –
15 | COc1cc(C(O)CN)ccc1O (stereo not given) | inactive | –
16 | C[C@@H](N)Cc1cnc[nH]1 | inactive | –
17 | NC1CC1c1ccccc1 (stereo not given) | inactive | –
18 | NC(CP(=O)(O)O)C(=O)O (stereo not given) | inactive | –
19 | Clc1ccc(C(c2ccc(Cl)cc2)n2cc[n+](CC(OCc3ccc(Cl)cc3Cl)c3ccc(Cl)cc3Cl)c2)cc1 (stereo not given) | 35.5 µM (active) and inactive | –
20 | Cn1cnc(CCN)c1 | inactive | –

Row | Compound | Potency | activity change, negative = inhibition
21 | C#CCOC(=O)C1=CCCN(C)C1 | inactive | –
22 | O=C(Cc1ccc(Cl)c(Cl)c1)N1CCCCC1CN1CCCC1 (stereo not given) | inactive | –
23 | CCCN1CCO[C@@H]2c3cc(O)ccc3OC[C@H]21 | inactive | –
24 | NC(=O)CN1CC(O)CC1=O (stereo not given) | inactive | –
25 | CCCN1CCC[C@H](c2cccc(O)c2)C1 | inactive | –
26 | C[N+](C)(C)CC(=O)O | inactive | –
27 | C[C@]12CCC3C(CC[C@H]4C[C@H](O)CC[C@]34C)C1CC[C@@H]2C(=O)CO (stereo not given in full) | inactive | –
28 | O=C(O)[C@@H]1CCN1 | inactive | –
29 | COC(=O)[C@@H](N)CCCN=C(N)N[N+](=O)[O-] | – | -0.752% (inactive)
30 | C[C@]12N[C@H](Cc3ccccc31)c1ccccc12 | inactive | –
31 | NC(CCP(=O)(O)O)C(=O)O (stereo not given) | inactive | –
32 | CC[C@@H]1C(=O)OC[C@@H]1Cc1cncn1C | inactive | –
33 | CC(C)NC(C)Cc1ccc(I)cc1 (stereo not given) | inactive | –
34 | C[N+]1(C)C2CC(OC(=O)[C@H](CO)c3ccccc3)CC1C1OC12 (stereo not given in full) | inactive | –
35 | CC1=NN=C(c2ccc(N)cc2)c2cc3c(cc2C1)OCO3 | inactive | –
36 | NCCc1c[nH]c2ccccc12 | inactive | –
37 | Oc1ccc2c3c1O[C@H]1c4[nH]c5c(c4C[C@@]4(O)[C@@H](C2)N(CC2CC2)CC[C@]314)C[C@@]1(O)[C@H]2Cc3ccc(O)c4c3[C@@]1(CCN2CC1CC1)[C@H]5O4 | – | 7.64% (inactive)
38 | C=CCN1CC[C@]23CCCCC2[C@H]1Cc1ccc(O)cc13 (stereo not given in full) | inactive | –
39 | NC(N)=NOCCC(N)C(=O)O (stereo not given) | inactive | –
40 | NCc1cc(=O)[nH]o1 | inactive | –

Reference: PubChem BioAssay (NCATS)
